Compounds with a hit are over-represented: about 3.5% of the library has one in this group of screens.
FBW7 activator – FBW7 E3 ligase activators, primary screen, biochemical, AlphaScreen, human. F-box/WD repeat-containing protein 7 (Homo sapiens), Q969H0. AlphaScreen FBW7–phospho-cyclin E peptide binding, activator screen. normalized activity (activation), % at 26.1 µM. 650,000 tested, 0.13% active. AID 1259310, 2017; in the data active = normalized activity above about 1.9%;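 also: purified mutant Fbw7 with reduced substrate affinity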
Target sequence (Q969H0 whole entry, looked up): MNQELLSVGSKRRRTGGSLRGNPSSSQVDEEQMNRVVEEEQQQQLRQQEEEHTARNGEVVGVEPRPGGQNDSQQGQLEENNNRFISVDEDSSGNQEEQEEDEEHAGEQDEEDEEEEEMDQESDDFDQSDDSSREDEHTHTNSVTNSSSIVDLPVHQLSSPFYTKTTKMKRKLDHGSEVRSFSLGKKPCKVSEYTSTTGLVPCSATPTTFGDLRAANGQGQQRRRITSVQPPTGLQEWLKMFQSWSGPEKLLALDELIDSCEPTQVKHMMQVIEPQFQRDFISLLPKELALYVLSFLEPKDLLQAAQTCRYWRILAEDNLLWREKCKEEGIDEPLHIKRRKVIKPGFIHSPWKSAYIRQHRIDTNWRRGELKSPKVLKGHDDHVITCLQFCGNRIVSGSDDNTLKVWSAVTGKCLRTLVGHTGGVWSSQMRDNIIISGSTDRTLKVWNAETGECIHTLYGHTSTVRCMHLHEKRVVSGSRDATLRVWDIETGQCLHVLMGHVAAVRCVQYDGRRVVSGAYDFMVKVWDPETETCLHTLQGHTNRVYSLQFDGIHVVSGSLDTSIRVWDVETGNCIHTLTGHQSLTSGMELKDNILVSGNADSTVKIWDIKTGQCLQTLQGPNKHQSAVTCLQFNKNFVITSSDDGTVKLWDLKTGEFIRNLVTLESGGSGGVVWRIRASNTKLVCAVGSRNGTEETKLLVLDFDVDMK
TEAD-YAP inh – TEAD-YAP interaction inhibition, primary screen, TEAD-YAP interaction inhibitor project, luminescence, HEK-TIYL cells; TEAD-Gal4/YAP UAS-luciferase luminescence; inhibition, % at 9.12 µM; 640,000 tested, 1.4% active; AID 1259422, 2018; in the data active = inhibition above about 32%;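 also: 0% = median of test compound wells and 100% = reference inhibitor wells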
MITF inh – MITF inhibitors, primary screen, biochemical, AlphaScreen, human. 650,000 tested, 0.91% active. inhibition, % at 2.6 µM. AlphaScreen MITF homodimerization, bead proximity signal; in the data active = inhibition above about 50%;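 also: 0% = vehicle wells with protein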
GPR151 activ – activators of human GPR151, primary screen, cell-based, PathHunter beta-arrestin, luminescence; G-protein coupled receptor 151 (Homo sapiens), Q8TDV0; PathHunter beta-arrestin GPR151 cells; activation, % at 11.2 µM; 650,000 tested, 1% active; in the data active = activation above about 4.9%;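 also: 0% = median of compound wells and 100% = cells with positive control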
Active calls of the source: *.

SMILES	FBW7 activator	TEAD-YAP inh	MITF inh	GPR151 activ
O=C1CC(=O)N(Cc2ccco2)C(=O)N1	0.3	4.7	32.6	1.3
CCCC(=O)NC(c1ccc(O)c(OCC)c1)c1cc([N+](=O)[O-])c2cccnc2c1O (stereo not drawn)	-0.2	14.7	40.7	-0.3
N#CC1=C(N)Oc2c(ccc3ccccc23)C1c1cccc([N+](=O)[O-])c1 (stereo not drawn)	-0.3	66.0*	-6.2	-1.4
CC(C)N(CCNc1nc(Nc2ccc(N3CCOCC3)cc2)nc2c1ncn2-c1ccsc1)C(C)C	-0.2	38.9*	-1.7	-1.6
NC(=S)N/N=C/c1c(O)ccc2ccccc12	-0.3	4.2	78.3*	-1.0
Cn1c(-c2ccccc2)cn2cc(-c3cccc([N+](=O)[O-])c3)nc12	-0.3	98.8*	2.7	-8.2
COc1ccc(CC(=O)Nc2cccc(-c3ccc(N4CCOCC4)nn3)c2)cc1OC	-0.4	33.8*	-4.3	-6.7
CCCNc1nc(-c2ccc(OC)nc2)nc2c1ncn2-c1ccsc1	0.8	50.8*	6.6	1.2
CCc1ccc(CN2CCN(C(=O)c3ccc(F)cc3)CC2)cc1	-0.1	36.9*	47.1	0.1
CCOC(=O)c1cnc2ccc(C)cc2c1NCCCN1CCOCC1	0.1	38.1*	-19.6	0.2
c1ccc(CNc2nc(Nc3ccc(N4CCOCC4)cc3)nc3c2ncn3-c2ccsc2)cc1	0.3	-10.4	20.9	3.1
CCOC(=O)c1[nH]c(C)c(C(=O)Nc2ccc(C)cc2C)c1C	0.1	51.4*	9.7	-0.4
Cc1cc(Cl)ccc1OCC(=O)Nc1ccc(S(=O)(=O)N2CCC(C)CC2)cc1	0.2	-7.8	21.9	-2.7
CNCC(O)COc1ccc(OC)cc1 (stereo not drawn)	0.0	8.3	8.4	-0.8
COc1cc(OC)cc(C(=O)N/N=C(\C)CC(=O)Nc2ccc(Br)cc2)c1	0.0	54.3*	12.6	0.8
NC(=O)C(=O)N/N=C/c1cccc(O)c1O	-1.1	-6.7	56.3*	0.6
O=C1NC2(CCN(C(=O)C3CC(=O)N(c4ccc(F)cc4)C3)CC2)Oc2ccccc21 (stereo not drawn)	-0.1	-11.7	15.5	-0.5
Cc1cccc(N2C(=O)/C(=C/C=C/c3ccco3)C(=O)NC2=S)c1	-0.2	-8.1	58.1*	0.6
Cc1c(C(=O)NCc2ccccc2Cl)oc2ccc(S(=O)(=O)N3CCOCC3)cc12	2.4*	-1.3	4.0	1.5
Cc1ccc(C)c(OCC(=O)NNC(=O)c2ccccn2)c1	-0.5	37.0*	3.2	3.4
Cc1ccnc(NC(c2ccc(O)cc2)c2ccc3cccnc3c2O)c1 (stereo not drawn)	-1.1	-5.0	26.6	-0.4
CC(=O)COc1ccc2c(C(F)(F)F)cc(=O)oc2c1	0.1	4.0	-23.3	-1.3
c1cn(-c2ccc(Nc3nc(Nc4ccc(N5CCOCC5)cc4)c4[nH]cnc4n3)cc2)cn1	-0.1	51.4*	5.4	1.1
Cc1cc(-c2ncn(-c3ccc(Nc4ncc5ccc(-c6cnn(C)c6)cc5n4)cc3)n2)ccn1	0.6	88.5*	26.9	-2.7
COc1ccc(S(=O)(=O)N(CC(=O)N2CCCC2)Cc2ccccc2)cc1C	-0.1	11.5	-9.1	1.5
SMILES	FBW7 activator	TEAD-YAP inh	MITF inh	GPR151 activ
COc1ccc(-c2nc3ncnc(Nc4ccc(NC(C)=O)cc4)c3[nH]2)cn1	0.1	11.8	22.3	0.5
Cc1nnc(N/N=C/c2c(O)ccc3ccccc23)[nH]c1=O	-0.1	89.3*	-17.8	-0.1
O=C(C1=CCCCC1)N1CCC(N2CCC(C(=O)N3CCOCC3)CC2)CC1	0.1	1.1	9.0	-0.1
COC(=O)CSc1nc(-c2ccco2)cc(C(F)(F)F)c1C#N	2.0*	10.8	-0.3	-0.9
CCN1/C(=C/c2ccc3cc(NC(C)=O)ccc3[n+]2CC)Sc2ccccc21	-0.7	52.4*	5.7	0.0
CC(C)(C)N(Cc1ccc([N+](=O)[O-])cc1)CC(O)COc1ccccc1 (stereo not drawn)	0.1	5.5	25.2	1.2
Fc1ccc(-c2ccc(SCc3cccnc3)nn2)cc1	0.3	-59.4	4.3	-0.9
O=C(Nc1ccccc1Cl)c1cc(F)ccc1[N+](=O)[O-]	0.2	79.8*	11.3	0.2
COCCCNC(=O)/C(C#N)=C/c1cn(Cc2ccc(F)cc2)c2ccccc12	1.8	44.5*	11.5	1.6
CCN(CC)C(=O)C1CCCN(c2nc(Nc3cc(OC)c(OC)c(OC)c3)c3ncn(CCN4CCCC4=O)c3n2)C1 (stereo not drawn)	0.2	6.6	9.1	-0.9
c1ccc2c(c1)nc(NCCc1c[nH]c3ccccc13)c1nnnn12	0.2	-11.2	-1.1	-0.4
O=C(CSc1nnc(-c2ccc(Cl)cc2)o1)OCC(=O)c1ccccc1	-0.1	-3.6	-8.2	-0.3
COc1cccc(-c2cc3nc4c(c(NCc5cccnc5)n3n2)CCC4)c1	-0.1	42.2*	-0.8	-0.6
COc1ccccc1N1CCN(C(=O)c2nc(SC)ncc2Cl)CC1	-0.1	49.2*	-18.1	3.6
CC(CCc1ccccc1)NC(=O)c1ccc([N+](=O)[O-])cc1 (stereo not drawn)	0.1	-9.9	10.3	1.0
Cc1occc1C(=O)N/N=C/c1cccn1C	-0.1	-17.8	14.1	-8.6
Fc1ccc2c(c1)nc(N1CCCCC1)c1nccn12	-0.2	-9.6	-5.0	-0.6
CN(C)c1ccc(/C=N/N/C(=N/c2ccccn2)c2ccccn2)cc1	0.1	-11.0	8.8	-0.6
CCC1=Nc2cc(C(=O)NCCOC)ccc2Sc2ccccc21	0.0	57.4*	5.2	1.7
Cc1c(NS(=O)(=O)c2ccc(Cl)c([N+](=O)[O-])c2)c(=O)n(-c2ccccc2)n1C	0.0	5.6	-1.6	3.3
COc1cccc(C(=O)/C=C\Nc2ccc(OC)cc2OC)c1	-0.1	79.7*	0.6	-8.8
COc1ccccc1C(NC(=O)C(C)C)c1ccc2cccnc2c1O (stereo not drawn)	-2.1	72.8*	22.8	-1.3
CC(C)(C)OC(=O)N/N=C\c1ccc(OC(=O)c2ccco2)cc1	0.1	59.4*	11.2	3.1
Oc1ccc(NCn2nnc3ccccc32)cc1	-0.2	-7.2	9.5	0.5
CC[n+]1ccc(/C=C2\C=CC=CN2C)cc1	0.3	3.0	-6.8	0.2
SMILES	FBW7 activator	TEAD-YAP inh	MITF inh	GPR151 activ
CC(=O)c1c(C)[nH]c(C(=O)COC(=O)CCCN2C(=O)c3ccccc3C2=O)c1C	-0.1	6.2	7.1	0.4
O=C(O)/C=C/c1cccc(-c2cnc3ccc(NC4CCOCC4)nn23)c1	-0.3	3.6	12.6	0.6
COc1ccccc1N1CCN(C(=O)COc2ccc(Br)cc2C)CC1	0.0	49.2*	6.5	1.5
Cc1ccc2oc3nn(-c4ccccc4)c(=O)c-3cc2c1	0.8	53.5*	8.6	-0.9
CCCOc1ccccc1/C=N/NC(=O)c1ccccc1O	0.1	-24.2	6.8	-0.5
COc1ccc(-c2noc(C3CCCN(C(=O)c4c(OC)cccc4OC)C3)n2)cc1 (stereo not drawn)	0.1	46.9*	-4.3	0.9
Cc1nc(C)c(C(=O)c2coc3ccc(O)cc23)o1	0.0	-28.2	10.6	-0.2
N#CCCN(C(=O)CCl)c1ccccc1	-0.2	65.4*	-3.8	1.9

Screening data as filed in PubChem BioAssay.
